From PubChem BioAssay (NCATS)
Results filed as inconclusive are left out. A call without a number means that no potency is given here. Calls of active or inactive are those of the source. Unless noted, calls follow the shape of the dose curve; as a rule, active = well fitted curve in the direction sought with a large enough effect; inconclusive = small, poorly fitted or top-dose-only effect, or another doubt; inactive = no such curve, though single readings can be large; an effect the other way counts as inactive or inconclusive.

Assays:
[1] = Nrf2 qHTS screen for inhibitors: Validation (AID 493153; active = well fitted inhibition curve with a large enough effect in the main read-out, with a control signal flat, not every such curve was filed as active); details: Potency: luciferase luminescence; viability change: measured here: cytotoxicity max response
Procedure, shortened: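 Concentration-response on A549 ARE_Fluc reporter cells exposed 18-24 h at 37 C, 5% CO2. Cytotoxicity read first by CellTiter-Fluor fluorescence (Ex 405/Em 525), then Nrf2 inhibition by BugLite luminescence after 15 min.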

[2] = qHTS for Inhibitors of Cell Surface uPA Generation: Validation Assay (AID 493164);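 also: RAW 264.7 macrophage cells exposed to compound for 18 h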
Procedure, shortened: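 ATP-Lite luminescence read-out: ATP remains high when uPA activity-dependent LF translocation into the cytoplasm is blocked. RAW 264.7 cells, 18 h compound exposure at 37 C; 7-point titration, 2.45 nM to 38.3 uM final.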

[3] = target: Galactokinase (Homo sapiens) (UniProt P51570); assay: qHTS Validation Assay for Inhibitors of Human Galactokinase (GALK) (AID 493189)
Chain of Galactokinase (Homo sapiens) (P51570 whole entry, looked up): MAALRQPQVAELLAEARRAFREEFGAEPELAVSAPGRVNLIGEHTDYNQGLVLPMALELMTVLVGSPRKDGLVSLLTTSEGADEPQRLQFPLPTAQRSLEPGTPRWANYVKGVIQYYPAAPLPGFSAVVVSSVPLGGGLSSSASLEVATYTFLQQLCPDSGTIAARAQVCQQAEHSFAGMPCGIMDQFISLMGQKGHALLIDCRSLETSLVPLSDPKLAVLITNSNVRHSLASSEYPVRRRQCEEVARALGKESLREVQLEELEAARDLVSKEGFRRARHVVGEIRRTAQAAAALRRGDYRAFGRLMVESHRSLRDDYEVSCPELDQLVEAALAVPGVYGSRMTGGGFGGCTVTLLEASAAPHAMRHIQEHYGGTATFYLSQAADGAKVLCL
Procedure, shortened: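 Luminescence from leftover ATP (Kinase-Glo Plus, 10 min) served as read-out after a 1 h room-temperature reaction of 5 nM GALK, 100 uM galactose and 35 uM ATP at pH8.0.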

[4] = Validation screen for small molecules that induce DNA re-replication in SW480 colon adenocarcinoma cells (AID 504364)
Procedure, shortened: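 Image-based DNA content read-out: Hoechst stain 40 min, total nuclear fluorescence intensity (ex 405 nm, em 500-530 nm) after 48 h compound exposure of 250 SW480 cells/well at 37 C, 5% CO2, versus DMSO vehicle.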

[5] = target: Peptidyl-prolyl cis-trans isomerase NIMA-interacting 1 (Homo sapiens) (UniProt Q13526); assay: qHTS Validation Assay to Find Inhibitors of Pin1 (AID 504536; active = well fitted inhibition curve with a large enough effect in the polarisation, with a control signal flat, not every such curve was filed as active; the % refers to the polarisation; also: potency is read from the fitted curve at half-maximal effect)
Chain of Peptidyl-prolyl cis-trans isomerase NIMA-interacting 1 (Homo sapiens) (Q13526 whole entry, looked up): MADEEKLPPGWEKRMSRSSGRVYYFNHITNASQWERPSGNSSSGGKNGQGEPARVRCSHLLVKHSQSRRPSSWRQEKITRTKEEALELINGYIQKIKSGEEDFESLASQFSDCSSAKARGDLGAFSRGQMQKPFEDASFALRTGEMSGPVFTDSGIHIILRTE
Procedure, shortened: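 Fluorescence polarization competition: compounds (titration) displace HiFluor-488-labeled Pin1-1b peptide from Pin1 (0.3 uM final) in pH 7.5 HEPES buffer with DTT, 10 min at room temperature; %Activity normalized to no-enzyme wells, curves fitted.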

[6] = target: Phosphoglycerate kinase, glycosomal (Trypanosoma brucei brucei) (UniProt P07378); assay: qHTS Validation Assay to Find Inhibitors of Phosphoglycerate Kinase (AID 504547)
Chain of Phosphoglycerate kinase, glycosomal (Trypanosoma brucei brucei) (P07378 whole entry, looked up): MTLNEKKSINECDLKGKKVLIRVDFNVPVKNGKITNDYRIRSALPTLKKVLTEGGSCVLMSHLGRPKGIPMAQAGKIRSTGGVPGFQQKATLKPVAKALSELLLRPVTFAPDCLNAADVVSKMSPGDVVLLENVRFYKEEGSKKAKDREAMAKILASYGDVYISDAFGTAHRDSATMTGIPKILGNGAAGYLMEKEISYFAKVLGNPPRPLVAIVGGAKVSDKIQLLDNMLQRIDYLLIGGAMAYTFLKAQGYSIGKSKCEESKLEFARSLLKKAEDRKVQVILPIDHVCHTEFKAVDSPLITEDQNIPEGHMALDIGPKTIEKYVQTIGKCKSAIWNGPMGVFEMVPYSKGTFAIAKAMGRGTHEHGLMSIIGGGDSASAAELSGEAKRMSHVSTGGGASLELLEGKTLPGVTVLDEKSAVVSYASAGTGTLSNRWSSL
Procedure, shortened: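 Luminescence end-point (Kinase-Glo Plus, 10 min) after a 60 min room-temperature coupled reaction. GAPDH at 100nM final supplies 1,3-BPG to PGK. Buffer: 100mM TEA pH 7.6, 5mM MgCl2, 0.01% Tween-20. Wells lacking PGK served as controls.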

[7] = target: phosphoglycerate mutase (Leishmania major) (UniProt Q4Q090); assay: qHTS Validation Assay to Find Inhibitors of Phosphoglycerate Mutase (AID 504548); details: Potency: inhibition qHTS;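 also: end-point luminescence from Kinase-GloPlus after the PGAM reaction; series mostly up to about 58 µM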
Chain of phosphoglycerate mutase (Leishmania major) (Q4Q090 1-553): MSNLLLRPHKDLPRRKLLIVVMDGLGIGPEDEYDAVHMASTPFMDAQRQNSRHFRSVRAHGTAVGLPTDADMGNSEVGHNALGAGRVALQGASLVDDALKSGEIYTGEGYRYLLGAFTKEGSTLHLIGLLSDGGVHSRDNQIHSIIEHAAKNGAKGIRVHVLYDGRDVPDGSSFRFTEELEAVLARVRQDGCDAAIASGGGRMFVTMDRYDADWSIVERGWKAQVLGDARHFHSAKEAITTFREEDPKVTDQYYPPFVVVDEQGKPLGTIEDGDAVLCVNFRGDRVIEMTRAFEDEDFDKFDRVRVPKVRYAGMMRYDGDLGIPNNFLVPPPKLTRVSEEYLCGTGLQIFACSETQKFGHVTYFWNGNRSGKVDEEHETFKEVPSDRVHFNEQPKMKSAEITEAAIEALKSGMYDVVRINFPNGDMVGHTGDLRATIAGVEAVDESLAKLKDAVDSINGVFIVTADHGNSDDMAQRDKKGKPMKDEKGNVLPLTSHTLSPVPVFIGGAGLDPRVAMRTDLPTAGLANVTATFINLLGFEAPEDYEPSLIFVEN
Procedure, shortened: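 Inhibition of L. major PGAM was assessed by Kinase-GloPlus luminescence following a 45-minute room-temperature reaction with enzyme at 1.25nM final.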

[8] = target: Ubiquitin carboxyl-terminal hydrolase 1 (Homo sapiens) (UniProt O94782); assay: Inhibitors of USP1/UAF1: Pilot qHTS (AID 504865);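 also: rhodamine fluorescence freed from ubiquitin-rhodamine substrate followed over time; top concentration of the series differs between compounds; nearly all actives have a fitted effect of over 35% in size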
Chain of Ubiquitin carboxyl-terminal hydrolase 1 (Homo sapiens) (O94782 whole entry, looked up): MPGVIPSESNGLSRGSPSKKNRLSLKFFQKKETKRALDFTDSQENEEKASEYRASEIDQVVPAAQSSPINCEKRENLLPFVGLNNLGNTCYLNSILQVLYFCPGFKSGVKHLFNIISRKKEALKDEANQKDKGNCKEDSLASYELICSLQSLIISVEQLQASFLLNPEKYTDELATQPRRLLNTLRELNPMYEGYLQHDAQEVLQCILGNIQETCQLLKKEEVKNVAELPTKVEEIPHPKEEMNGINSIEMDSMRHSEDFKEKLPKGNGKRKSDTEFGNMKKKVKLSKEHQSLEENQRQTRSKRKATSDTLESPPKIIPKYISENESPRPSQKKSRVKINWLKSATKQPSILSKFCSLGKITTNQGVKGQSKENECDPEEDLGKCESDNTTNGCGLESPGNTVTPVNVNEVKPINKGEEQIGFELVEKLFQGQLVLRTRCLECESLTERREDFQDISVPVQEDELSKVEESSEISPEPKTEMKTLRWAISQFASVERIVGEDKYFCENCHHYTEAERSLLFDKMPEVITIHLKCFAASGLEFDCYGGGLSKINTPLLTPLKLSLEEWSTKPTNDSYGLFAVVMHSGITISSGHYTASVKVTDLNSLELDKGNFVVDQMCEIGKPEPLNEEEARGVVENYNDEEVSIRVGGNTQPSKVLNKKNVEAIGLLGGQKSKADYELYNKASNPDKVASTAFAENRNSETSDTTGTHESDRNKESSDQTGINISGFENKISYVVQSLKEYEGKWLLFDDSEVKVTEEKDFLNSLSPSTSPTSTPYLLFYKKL
Procedure, shortened: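 1nM USP1/UAF1 + cpd, 15 min RT; start w/ Ub-Rho 150nM final; kinetic FL 480/540 nm, 6 reads q60 s. Buffer 50mM HEPES pH 7.8, 0.5mM EDTA, 1mM TCEP, 0.01% Tween-20, 0.1 mg/ml BSA.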

[9] = qHTS for Inhibitors of ATXN expression: Validation of Cytotoxic Assay (AID 588349)
Procedure, shortened: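 Cytotoxicity counter-screen: ATP-based luminescent viability (CellTiter Glo) after 72 hr exposure of HEK293 cells to a compound titration at 37 degrees C.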

[10] = qHTS for Inhibitors of ATXN expression: Validation (AID 588378); also: series mostly up to about 57 µM; nearly all actives have a fitted effect of over 75% in size
Procedure, shortened: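 Cells: HEK293-ATXN2-FFLuc, phenol-red free DMEM, 2 h attachment. Compound pin-transfer, 24 h, 37 degrees C, 5% CO2. CellTiter-Fluor 30 min, Ex405/Em525; Bright-Glo 5 min, luminescence 2 s exposure.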

[11] = target: DNA dC->dU-editing enzyme APOBEC-3G (Homo sapiens) (UniProt Q9HC16); assay: qHTS for inhibitors of Vif-A3G interactions: Validation (AID 588379)
Chain of DNA dC->dU-editing enzyme APOBEC-3G (Homo sapiens) (Q9HC16 whole entry, looked up): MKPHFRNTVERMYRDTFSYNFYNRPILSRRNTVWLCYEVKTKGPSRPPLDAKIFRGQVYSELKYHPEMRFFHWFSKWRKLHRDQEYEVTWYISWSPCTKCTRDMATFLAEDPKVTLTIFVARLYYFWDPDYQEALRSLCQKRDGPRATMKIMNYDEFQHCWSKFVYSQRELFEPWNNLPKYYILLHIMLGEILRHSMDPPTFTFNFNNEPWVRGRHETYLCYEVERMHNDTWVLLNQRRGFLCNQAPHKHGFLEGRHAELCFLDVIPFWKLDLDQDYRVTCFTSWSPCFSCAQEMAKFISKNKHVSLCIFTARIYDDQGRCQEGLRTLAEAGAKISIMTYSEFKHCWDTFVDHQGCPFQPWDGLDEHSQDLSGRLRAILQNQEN
Procedure, shortened: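 Yellow fluorescence (Ex 488, Em 500-530) of Vif-coexpressing HeLa A3G-eYFP cells, scanned by Acumen cytometer, reports blocked A3G degradation. Cells plated at 700/well overnight at 37 deg C before compound addition, then a further overnight compound incubation at 37 deg C.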

Row | Compound | Potency [1] | viability change [1] [%] | outcome [2] | Potency [3] | Potency [4] | Potency [5] | Potency [6] | Potency [7] | Potency [8] | Potency [9] | Potency [10] | Potency [11]
1 | NCCCCN | inactive | -1.47 | inactive | inactive | inactive | inactive | inactive | inactive | inactive | inactive | inactive | 
2 | CNC(=O)c1cc2c(cn1)[nH]c1ccccc12 | inactive | -3.36 | inactive | inactive | inactive | inactive | inactive | inactive | inactive | inactive | inactive | inactive
3 | CNc1cc(NS(=O)(=O)c2ccc(N)cc2)nc(NC)n1 | inactive | 6.74 | inactive | inactive | inactive | inactive | inactive | inactive | inactive | inactive | inactive | 
4 | COc1ccccc1N1CCN(CCCCNC(=O)c2ccc3ccccc3c2)CC1 | inactive | 4.82 | inactive | inactive | inactive | inactive | inactive | inactive | inactive | inactive | inactive | 
5 | NC(=O)c1cc[n+](CC2=C(C(=O)O)N3C(=O)[C@@H](NC(=O)[C@@H](c4ccccc4)S(=O)(=O)[O-])[C@H]3SC2)cc1 | inactive | 3.59 | inactive | inactive | inactive | 9.53 µM (active) | inactive | inactive | inactive | inactive | inactive | 
6 | N=C(N)c1ccc(OCCCCCOc2ccc(C(=N)N)cc2)cc1 (tested in a mixture with another compound) | inactive | -17 | inactive | inactive | inactive | inactive | inactive | inactive | inactive | inactive | inactive | 
7 | c1ccc2nc(C3=NCCN3)ccc2c1 | inactive | 1.31 | inactive | inactive | inactive | inactive | inactive | inactive | inactive | inactive | inactive | inactive
8 | CCC(=O)N1CCN(C(=O)c2ccccc2)CC1 | inactive | 1.55 | inactive | inactive | inactive | inactive | inactive | inactive | inactive | inactive | inactive | 
9 | CC(C)NC[C@H](O)COc1ccc(CC(N)=O)cc1 | inactive | -0.176 | inactive | inactive | inactive | inactive | inactive | inactive | inactive | inactive | inactive | inactive
10 | NC(Cc1cccc(-c2ccccc2CP(=O)(O)O)c1)C(=O)O (stereo not drawn) | inactive | 0.913 | inactive | inactive | inactive | inactive | inactive | inactive | inactive | inactive | inactive | 
11 | CC(C)Cn1c(=O)n(C)c(=O)c2[nH]cnc21 | inactive | 1.08 | inactive | inactive | inactive | inactive | inactive | inactive | inactive | inactive | inactive | 
12 | Cc1cc2c(cc1Cl)N(C(=O)Nc1ccnc3ccccc13)CC2 | inactive | 1.57 | inactive | inactive | inactive | inactive | inactive | inactive | inactive | inactive | inactive | 
13 | O=C(OCCN1CCOCC1)C1(c2ccccc2)CCCCC1 | inactive | -0.582 | inactive | inactive | inactive | inactive | inactive | inactive | inactive | inactive | inactive | inactive
14 | Nn1nnc2ccccc21 | inactive | -0.567 | inactive | inactive | inactive | inactive | inactive | inactive | inactive | inactive | inactive | 
15 | NC(N)=N[C@@H](CCC(=O)O)C(=O)O | inactive | 6.59 | inactive | inactive | inactive | inactive | inactive | inactive | inactive | inactive | inactive | 
16 | O=C(O)CCC(=O)N1CCCC1C(=O)O (stereo not drawn) | inactive | -2.91 | inactive | inactive | inactive | inactive | inactive | inactive | inactive | inactive | inactive | 
17 | O=C(O)[C@H]1NCCC[C@H]1C(=O)O | inactive | 11 | inactive | inactive | inactive | inactive | inactive | inactive | inactive | inactive | inactive | 
18 | O=C(O)/C=C/c1ccc(O)c(O)c1 | inactive | 3.15 | inactive | inactive | inactive | inactive | inactive | inactive | inactive | inactive | inactive | inactive
